These results are taken from the OligoGym collection.
Also: reference of the scale not given here.

For one assay, the target named is IP6K3. The assay can be described thus: pooled miR-30 sensor sort-seq; sequence = guide strand. The note with it: shRNA.
TTGCAGAGAAAGTACTTCTTAT: the sensor-assay potency score (higher = more potent) is -0.832.
The same measure, in the same setting: the figure for TGACACTACATTTTCCAGCAAC is -1.2; for TTCATAGAACCTCTGCTCCCGG it is -0.506; for TTCTTCCATAGTACTTGTCTTT it is -1.16.
On the same count and under the same terms, the figure for TTTTCCAGCAACAAGAACCGAT is -0.15; for TTGTTCTCTGGGTACTCGGAGC it is -1.42; for TAGATGACAAGGAGAGAGCTGG it is -0.213.
Regarding TACACTTGTCCACCAGTCTTGT, the sensor-assay potency score (higher = more potent) was -0.242.
Regarding ATATTTACACTTGTCCACCAGT, the sensor-assay potency score (higher = more potent) is -0.684.
The same measure, in the same setting: the same measure for TTTTCTTCCATAGTACTTGTCT: 0.567; for TTACACTTGTCCACCAGTCTTG: -0.0833.
In the case of TATTTGAGATCTATAGCCCAGA, the sensor-assay potency score (higher = more potent) was -0.584.

The target of another assay is IPO11. The assay is described as above. The settings on record: shRNA.
For TTCCACAACCTTGAGCACCTGA, the sensor-assay potency score (higher = more potent) was found to be 0.832.
As for TTAACTTCAAAGTTGTAGCTGT, the sensor-assay potency score (higher = more potent) was determined as 0.668.
On the same count and under the same terms, the same measure for TAAATCTTGATCTTGAAGCAAG: -0.725.
TTGTTCTCCTAGCATCTCCTGC registered a sensor-assay potency score (higher = more potent) of -0.927.
Turning to TAGCTGGGTGACAATCTCCGTA, the sensor-assay potency score (higher = more potent) is -0.584.
Still for that read-out and setting: the same measure for TTGTAGTAGAACTCGACCCATA: -0.751.
On the same count and under the same terms, the figure for TTTGTAGTAGAACTCGACCCAT is -0.362; for TTCTTTAATAGCATCATCTGAA it is -0.198.
Same read-out and setting: the same measure for TAACAGGAAACTAAGCAGCTAT: -0.294; for TATCTCTACACACATTATCTGT: -0.812; for TATACTTCTACTGCATTCCAGA: -0.431.
In turn, TAATTCTAAACCATCTTCCAGA returned a sensor-assay potency score (higher = more potent) of -0.364.
